Values joined by “and” are separate entries in the source; they are usually repeats but may differ in a detail not shown here. Equal values may be shown once. Results filed as inconclusive are left out. Where a call stands in place of a potency, no number is given. Some structures have more than one record in an assay (separate samples or runs), and their calls can disagree. Active and inactive are the calls of the source. Unless noted, calls come from the whole dose curve; as a rule, active = well fitted curve in the direction sought with a large enough effect in the repeat runs; inconclusive = weak or mixed curves; inactive = no such curve, though single readings can be large; an effect the other way counts as inactive or inconclusive.
Tests used:
[1] = qHTS assay to test for compound auto fluorescence at 535 nm (green) in HEK293 cells (AID 720680)
[2] = qHTS assay to test for compound auto fluorescence at 460 nm (blue) in HEK293 cell free culture (AID 720681)
Outline: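 Test compounds were pinned into cell-free culture medium (DMEM with 10% FBS) and fluorescence was read directly at Ex/Em 405/460 nm. Signals were expressed as fluorescence equivalents of triamterene, with DMSO vehicle as control.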

[3] = qHTS assay to test for compound auto fluorescence at 535 nm (green) in HEK293 cell free culture (AID 720682)
Outline: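 Green-label autofluorescence (485 nm excitation, 535 nm emission) measured on compound added to cell-free culture medium (DMEM, 10% FBS). Output is expressed relative to fluorescein.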

[4] = qHTS assay to test for compound auto fluorescence at 590 nm (red) in HEK293 cell free culture (AID 720683)
Outline: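 Tox21 10K library compounds were pinned into cell-free DMEM with 10% FBS and fluorescence was read at excitation 540 nm. Activity is expressed as Rose Bengal sodium equivalency.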

[5] = qHTS assay to test for compound auto fluorescence at 590 nm (red) in HepG2 cell free culture (AID 720684)
Outline: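 Readout: intrinsic compound fluorescence at 590 nm emission after 540 nm excitation, scaled to Rose Bengal sodium. Matrix was cell-free MEM with 10% FBS; DMSO vehicle wells served as control.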

[6] = qHTS assay to test for compound auto fluorescence at 460 nm (blue) in HepG2 cell free culture (AID 720685)
Outline: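 Cell-free plates of MEM plus 10% FBS received 23 nL compound or DMSO vehicle; blue-channel (405/460 nm) intensity scored against triamterene as reference fluorophore.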

[7] = qHTS assay to test for compound auto fluorescence at 535 nm (green) in HepG2 cell free culture (AID 720686)
[8] = qHTS assay to test for compound auto fluorescence at 460 nm (blue) in HepG2 cells (AID 720687)
Outline: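 Cells (2,000/well in MEM with 10% FBS) attached overnight at 37 C, then were exposed to compound or DMSO for 1 hr at 37 C, 5% CO2. Fluorescence read at Ex/Em 405/460 nm, expressed as triamterene-equivalent signal.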

[9] = target: Glucocorticoid receptor (Homo sapiens) (UniProt P04150); test: qHTS assay to identify small molecule agonists of the glucocorticoid receptor (GR) signaling pathway (AID 720691; active = well fitted activation curve with a large enough effect in the signal ratio in the repeat runs, not every such curve was filed as active; the % refers to the signal ratio); details: GR-bla HeLa, beta-lactamase reporter ratio, 18 h; activation: at 62.4 µM (top of the series)
Outline: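 Compounds in DMSO, alongside positive controls, were added to GR-bla HeLa reporter cells and incubated 18 h at 37 C; GRE-driven beta-lactamase was detected by fluorescence after 2 h with FRET substrate at room temperature.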

[10] = target: Glucocorticoid receptor (Homo sapiens) (UniProt P04150); test: qHTS assay to identify small molecule antagonists of the glucocorticoid receptor (GR) signaling pathway (AID 720692; active = well fitted inhibition curve with a large enough effect in the signal ratio in the repeat runs, not every such curve was filed as active; the % refers to the signal ratio; note: potency is the fitted concentration of half-maximal effect)
Outline: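 In a 1536-well cell format, compounds were added 4 h after seeding GR-bla HeLa cells, together with dexamethasone at 5 nM final; reporter activity was measured by FRET-substrate fluorescence following 18 h at 37 C.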

[11] = qHTS assay for identifying genotoxic compounds that show differential cytotoxicity against isogenic chicken DT40 cell lines with known DNA damage response pathways - wild type cell line (AID 743012); note: nearly all actives have a fitted effect of over 60% in size; note: potency is the fitted concentration of half-maximal effect
Outline: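 Viability of DNA repair-proficient chicken DT40 cells was assessed by CellTiter-Glo luminescence following 40 h compound exposure at 37 C/5% CO2.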

[12] = qHTS assay for identifying genotoxic compounds that show differential cytotoxicity against isogenic chicken DT40 cell lines with known DNA damage response pathways - Rev3 mutant cell line (AID 743014); note: nearly all actives have a fitted effect of over 55% in size; note: potency is the fitted concentration of half-maximal effect
[13] = qHTS assay for identifying genotoxic compounds that show differential cytotoxicity against isogenic chicken DT40 cell lines with known DNA damage response pathways - Rad54/Ku70 mutant cell line (AID 743015); note: nearly all actives have a fitted effect of over 60% in size; note: potency is the fitted concentration of half-maximal effect
[14] = qHTS assay to identify small molecule antagonists of the androgen receptor (AR) signaling pathway - cell viability counter screen (AID 743033; note: nearly all actives have a fitted effect of over 45% in size)
[15] = target: Androgen receptor (Homo sapiens) (UniProt P10275); test: qHTS assay to identify small molecule antagonists of the androgen receptor (AR) signaling pathway (AID 743035; active = well fitted inhibition curve with a large enough effect in the signal ratio in the repeat runs, not every such curve was filed as active; the % refers to the signal ratio)
Outline: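 Reporter HEK293 cells were exposed to compounds and R1881 overnight (16 h, 37C); beta-lactamase activity was then quantified by FRET fluorescence.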

[16] = target: Androgen receptor (Homo sapiens) (UniProt P10275); test: qHTS assay to identify small molecule agonists of the androgen receptor (AR) signaling pathway (AID 743036; active = well fitted activation curve with a large enough effect in the signal ratio in the repeat runs, with a control signal flat, not every such curve was filed as active; the % refers to the signal ratio)
Outline: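 AR-UAS-bla HEK293 cells, plated 4 h before dosing, were treated with compound for 16 h at 37C. beta-Lactamase reporter read after 2 h with LiveBLAzer B/G FRET substrate at room temperature.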

[17] = target: Androgen receptor (Homo sapiens) (UniProt P10275); test: qHTS assay to identify small molecule agonists of the androgen receptor (AR) signaling pathway using the MDA cell line (AID 743040; note: nearly all actives have a fitted effect of over 20% in size)
Outline: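 Agonist activity is measured as luciferase luminescence in human MDA-kb2 cells whose MMTV reporter responds to both AR and GR. Compounds in DMSO incubate 16 h at 37C, 0% CO2, and ONE-Glo is read after 30 min.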

[18] = qHTS assay to identify small molecule antagonists of the androgen receptor (AR) signaling pathway using the MDA cell line - cell viability counter screen (AID 743041; note: nearly all actives have a fitted effect of over 45% in size)
Outline: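 qHTS viability read-out; MDA-kb2 AR-luc; R1881-stimulated; 16 h exposure at 37C, 0% CO2; CellTiter-Fluor, 30 min; fluorescence intensity.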

[19] = target: Androgen receptor (Homo sapiens) (UniProt P10275); test: qHTS assay to identify small molecule antagonists of the androgen receptor (AR) signaling pathway using the MDA cell line (AID 743042; note: nearly all actives have a fitted effect of over 55% in size)
Outline: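 MDA-kb2 cells (human breast carcinoma, stably carrying an MMTV-luciferase reporter responsive to AR and GR) were plated at 3,000 cells/well and preincubated 5 hr at 37C, then given compound plus R1881 agonist for 16 h. ONE-Glo luminescence was read.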

[20] = qHTS assay to identify small molecule antagonists of the glucocorticoid receptor (GR) signaling pathway - cell viability counter screen (AID 720693); note: nearly all actives have a fitted effect of over 55% in size

Androgen receptor (Homo sapiens), sequence (P10275 whole entry, looked up): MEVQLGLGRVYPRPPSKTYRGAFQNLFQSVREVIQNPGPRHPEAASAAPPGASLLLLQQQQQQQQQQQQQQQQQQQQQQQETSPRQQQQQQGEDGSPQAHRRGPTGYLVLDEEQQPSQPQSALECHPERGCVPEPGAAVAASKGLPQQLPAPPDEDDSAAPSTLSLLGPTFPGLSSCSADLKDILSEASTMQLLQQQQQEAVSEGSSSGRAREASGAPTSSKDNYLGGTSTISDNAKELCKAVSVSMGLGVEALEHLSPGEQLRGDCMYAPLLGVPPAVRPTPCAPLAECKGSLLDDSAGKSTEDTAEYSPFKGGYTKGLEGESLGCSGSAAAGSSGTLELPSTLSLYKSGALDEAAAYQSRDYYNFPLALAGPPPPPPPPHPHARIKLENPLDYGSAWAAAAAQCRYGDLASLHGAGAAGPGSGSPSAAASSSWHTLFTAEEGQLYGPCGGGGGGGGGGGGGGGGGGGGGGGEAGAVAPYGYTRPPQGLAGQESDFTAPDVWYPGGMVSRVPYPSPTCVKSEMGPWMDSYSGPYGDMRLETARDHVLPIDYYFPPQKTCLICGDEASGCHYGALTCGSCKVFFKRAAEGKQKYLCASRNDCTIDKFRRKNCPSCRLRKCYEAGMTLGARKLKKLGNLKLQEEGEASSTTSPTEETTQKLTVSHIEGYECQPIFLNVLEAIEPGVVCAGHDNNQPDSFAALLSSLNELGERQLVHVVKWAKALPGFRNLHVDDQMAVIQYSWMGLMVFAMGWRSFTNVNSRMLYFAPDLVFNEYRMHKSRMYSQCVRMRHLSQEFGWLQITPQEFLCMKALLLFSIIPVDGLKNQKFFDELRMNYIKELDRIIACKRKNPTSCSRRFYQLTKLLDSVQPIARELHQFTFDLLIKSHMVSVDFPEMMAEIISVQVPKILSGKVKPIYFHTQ
Glucocorticoid receptor (Homo sapiens), sequence (P04150 whole entry, looked up): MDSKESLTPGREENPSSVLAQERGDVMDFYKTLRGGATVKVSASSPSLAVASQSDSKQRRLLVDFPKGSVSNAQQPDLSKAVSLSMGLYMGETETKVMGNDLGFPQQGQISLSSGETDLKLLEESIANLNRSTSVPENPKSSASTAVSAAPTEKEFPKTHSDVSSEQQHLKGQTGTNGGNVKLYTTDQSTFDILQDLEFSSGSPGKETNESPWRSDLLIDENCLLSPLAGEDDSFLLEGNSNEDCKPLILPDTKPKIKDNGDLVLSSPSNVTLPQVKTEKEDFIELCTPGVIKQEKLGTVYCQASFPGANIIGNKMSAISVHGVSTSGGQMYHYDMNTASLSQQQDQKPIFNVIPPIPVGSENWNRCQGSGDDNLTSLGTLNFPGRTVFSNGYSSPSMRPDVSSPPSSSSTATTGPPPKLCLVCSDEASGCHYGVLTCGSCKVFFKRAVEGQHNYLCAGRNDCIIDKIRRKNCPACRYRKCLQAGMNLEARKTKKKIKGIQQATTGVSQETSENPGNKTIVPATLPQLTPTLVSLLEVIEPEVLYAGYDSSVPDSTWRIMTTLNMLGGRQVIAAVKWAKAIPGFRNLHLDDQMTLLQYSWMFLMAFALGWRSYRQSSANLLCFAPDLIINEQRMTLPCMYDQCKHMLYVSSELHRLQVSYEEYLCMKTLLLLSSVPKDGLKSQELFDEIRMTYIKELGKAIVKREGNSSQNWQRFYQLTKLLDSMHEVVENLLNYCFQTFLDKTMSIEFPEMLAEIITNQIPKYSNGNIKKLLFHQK

Row | SMILES | outcome [1] | Potency [2] | outcome [3] | outcome [4] | outcome [5] | Potency [6] | Potency [7] | Potency [8] | Potency [9] | Potency [10] | Potency [11] | Potency [12] | Potency [13] | Potency [14] | Potency [15] | Potency [16] | Potency [17] | Potency [18] | Potency [19] | Potency [20]
1 | CC1(C)CCC(NC(=O)[C@@H](N)CCC(=O)O)CC1 | inactive | inactive | inactive | inactive | inactive | inactive | inactive | inactive | inactive | inactive | inactive | inactive | inactive | inactive | inactive | inactive | inactive | inactive | inactive | –
2 | C[C@@H]1O[C@@H]1P(=O)(O)O | inactive | inactive | inactive | inactive | inactive | inactive | inactive | inactive | inactive | inactive | – | – | inactive | inactive | inactive | inactive | inactive | inactive | inactive | inactive
3 | C(=C\c1ccncc1)/c1ccccc1 | inactive | inactive | inactive | inactive | inactive | inactive | inactive | inactive | inactive | inactive | inactive and 26.6 µM (active) | inactive and 26.6 µM (active) | inactive and 26.6 µM (active) | inactive | – | – | – | – | – | –
4 | CCCCCCOC(=O)c1cccnc1 | inactive | inactive | inactive | inactive | inactive | inactive | inactive | inactive | inactive | inactive | – | inactive | inactive | inactive | – | – | – | inactive | – | inactive
5 | N=C(N)n1cccn1 | inactive | inactive | inactive | inactive | inactive | inactive | inactive | inactive | inactive | inactive | inactive | inactive | inactive | inactive | – | – | – | inactive | – | –
6 | CCN(CC)C(=O)[C@]1(c2ccccc2)C[C@@H]1CN | inactive | inactive | inactive | inactive | inactive | inactive | inactive | inactive | inactive | inactive | inactive | – | inactive | – | – | – | – | inactive | – | inactive
7 | CCCCC/C=C\C=C\C(=O)OCC | inactive | inactive | inactive | inactive | inactive | inactive | inactive | inactive | inactive | 45.5 µM (active) | 12.7 µM (active) | 16 µM (active) | 12.7 µM (active) | – | – | – | – | – | – | –
8 | NC(=O)C1c2ccccc2CCc2ccccc21 | inactive | inactive | inactive | inactive | inactive | inactive | inactive | inactive | inactive | inactive | – | – | inactive | inactive | – | inactive | inactive | inactive | inactive | inactive
9 | Cc1c(O)c(=O)ccn1C | inactive | inactive | inactive | inactive | inactive | inactive | inactive | inactive | inactive | inactive | inactive | – | inactive | inactive | – | – | – | inactive | – | inactive
10 | CN[C@@H]1[C@@H](O[C@H]2O[C@H](CO)[C@@H](N)[C@H](O)[C@H]2O)O[C@H]2C[C@@H](N)[C@@H](O[C@H]3[C@H](O)[C@@H](O)[C@H](N)C[C@@H]3N)O[C@@H]2[C@@H]1O | inactive | inactive | inactive | inactive | inactive | inactive | inactive | inactive | inactive | inactive | – | inactive | inactive | inactive | inactive | inactive | inactive | inactive | inactive | inactive
11 | CO/N=C(\C(=O)N[C@@H]1C(=O)N2C(C(=O)O)=C(COC(C)=O)CS[C@H]12)c1csc(N)n1 (stereo in doubt) | inactive | inactive | inactive | inactive | inactive | inactive | inactive | inactive | inactive | inactive | – | inactive | inactive | inactive | – | – | – | inactive | – | inactive
12 | Nc1cc(Cl)c(NC2=NCCN2)c(Cl)c1 | inactive | inactive | inactive | inactive | inactive | inactive | inactive | inactive | inactive | inactive | inactive | – | inactive | inactive | – | – | – | inactive | – | inactive
13 | Nc1nc(/C(=C/CC(=O)O)C(=O)N[C@@H]2C(=O)N3C(C(=O)O)=CCS[C@H]23)cs1 | inactive | inactive | inactive | inactive | inactive | inactive | inactive | inactive | inactive | inactive | – | inactive | inactive | inactive | – | – | – | inactive | – | inactive
14 | COC1[C@@H](O[C@@H]2O[C@H](C)[C@@H](O[C@H]3C[C@@](C)(O)[C@H](OC(=O)CC(C)C)[C@H](C)O3)[C@H](N(C)C)[C@H]2O)[C@@H](CC=O)C[C@@H](C)[C@@H](O)/C=C/C=C/C[C@@H](C)OC(=O)C[C@H]1OC(C)=O (some centres not stated) | inactive | inactive | inactive | inactive | inactive | inactive | inactive | inactive | inactive | inactive | – | inactive | inactive | – | – | – | – | inactive | – | inactive
15 | C[N+]1(CCCCC[N+]2(C)CCCC2)CCCC1 | inactive | inactive | inactive | inactive | inactive | inactive | inactive | inactive | inactive | inactive | – | inactive | inactive | inactive | inactive | inactive | inactive | inactive | inactive | inactive

— PubChem BioAssay (Tox21)
